Source: the supplement of paper PMC3545927
This is one part of the list. How many sequences the whole screen found active is unknown.

Molecular target: furin, P09958
Assay: furin cleavage Z-score vs untreated control; higher = more cleavage, active = 3.5 or more, inactive = 1 or less, 8 variable residues between constant flanks
Procedure, shortened: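 Read counts from sequencing released DNA gave abundance for each bead-bound 8-mer peptide–cDNA fusion cut by purified furin over 7.5, 15 or 30 min. The cleavage Z-score compares log counts with furin-free reactions after lowess adjustment and median absolute deviation scaling.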
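Further: purified furin at 1:10 enzyme:substrate in 50 mM HEPES pH 7.5.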

furin, P09958, sequence (P09958 whole entry): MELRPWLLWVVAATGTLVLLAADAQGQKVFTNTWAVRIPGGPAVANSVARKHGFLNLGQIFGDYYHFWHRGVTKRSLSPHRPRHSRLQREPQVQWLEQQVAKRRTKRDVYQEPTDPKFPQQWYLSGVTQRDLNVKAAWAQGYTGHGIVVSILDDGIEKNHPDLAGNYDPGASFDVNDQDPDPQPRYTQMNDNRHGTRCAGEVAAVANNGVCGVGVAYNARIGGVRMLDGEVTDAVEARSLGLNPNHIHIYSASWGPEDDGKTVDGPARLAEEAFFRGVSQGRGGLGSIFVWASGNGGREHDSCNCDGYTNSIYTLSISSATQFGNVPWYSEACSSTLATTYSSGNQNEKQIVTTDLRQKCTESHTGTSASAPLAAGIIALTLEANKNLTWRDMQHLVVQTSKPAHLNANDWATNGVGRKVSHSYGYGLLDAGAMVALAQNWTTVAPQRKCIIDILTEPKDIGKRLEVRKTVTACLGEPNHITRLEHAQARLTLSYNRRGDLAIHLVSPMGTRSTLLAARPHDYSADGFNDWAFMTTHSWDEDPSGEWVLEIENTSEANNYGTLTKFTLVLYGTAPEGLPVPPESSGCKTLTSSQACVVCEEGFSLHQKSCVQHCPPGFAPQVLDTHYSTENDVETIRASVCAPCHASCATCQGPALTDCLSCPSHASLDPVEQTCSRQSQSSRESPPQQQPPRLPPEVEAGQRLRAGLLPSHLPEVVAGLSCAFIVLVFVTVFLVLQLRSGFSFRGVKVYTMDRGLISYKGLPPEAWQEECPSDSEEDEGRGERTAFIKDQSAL

| Sequence | furin cleavage Z-score (7.5 min) | furin cleavage Z-score (15 min) | furin cleavage Z-score (30 min) |
| --- | --- | --- | --- |
| CAHERRMKRFAGNASASA [FS-791] | 10 (active) | 11.5 (active) | 9.74 (active) |
| CARSGRAKRFAGNASASA [FS-1271] | 10.1 (active) | 10.5 (active) | 11.1 (active) |
| CARPARLHRFAGNASASA [FS-1065] | -0.918 (inactive) | 0.964 (inactive) | 0.792 (inactive) |
| CARPRRFMDLAGNASASA [FS-3163] | 0.819 (inactive) | 0.127 (inactive) | 1.71 |
| CARSGRGPFGAGNASASA [FS-1925] | -0.792 (inactive) | -2.29 (inactive) | -0.384 (inactive) |
| CARPRRAKRFAGNASASA [FS-1069] | 9.54 (active) | 11 (active) | 9.13 (active) |
| CADLGRAKRFAGNASASA [FS-225] | 6.94 (active) | 8.17 (active) | 9.16 (active) |
| CARSGRHVVFAGNASASA [FS-3079] | -0.951 (inactive) | 0.442 (inactive) | 1.42 |
| CAKFPGGGQIAGNASASA [HC172] | -2.08 (inactive) | 0.112 (inactive) | -2.19 (inactive) |
| CAELTTPCSGAGNASASA [HC1965] | -0.879 (inactive) | -0.537 (inactive) | -1 (inactive) |
| CAENLETTMRAGNASASA [HC760] | 0.652 (inactive) | 0.35 (inactive) | 0.0456 (inactive) |
| CADPERRKRFAGNASASA [FS-985] | 4.94 (active) | 7 (active) | 7.37 (active) |
| CATHFFSVLIAGNASASA [HC1584] | -0.934 (inactive) | -0.739 (inactive) | -0.913 (inactive) |
| CAVVCCSMSNAGNASASA [HC2101] | 0.58 (inactive) | 0.0609 (inactive) | 0.764 (inactive) |
| CARPARALHPAGNASASA [FS-2734] | 1.19 | 3.17 | 4.44 (active) |
| CARPARVALPAGNASASA [FS-2053] | -1.54 (inactive) | -0.594 (inactive) | 1.32 |
| CARPARGAGPAGNASASA [FS-3015] | 0.195 (inactive) | -1.12 (inactive) | -0.256 (inactive) |
| CARLRRSSSPAGNASASA [FS-2353] | 9.29 (active) | 8.89 (active) | 6.99 (active) |
| CARLARGSPPAGNASASA [HC1255] | 0.846 (inactive) | 0.514 (inactive) | 0.935 (inactive) |
| CARLARSFDCAGNASASA [FS-2568] | 1.56 | 2.61 | 3.82 (active) |
| CARLARALSPAGNASASA [FS-1735] | 5.51 (active) | 6.45 (active) | 6.16 (active) |
| CAWAGWLLSPAGNASASA [HC207] | -0.479 (inactive) | 0.659 (inactive) | 1.76 |

| Sequence | furin cleavage Z-score (7.5 min) | furin cleavage Z-score (15 min) | furin cleavage Z-score (30 min) |
| --- | --- | --- | --- |
| CATDATSILGAGNASASA [HC821] | 0.234 (inactive) | -0.686 (inactive) | -0.354 (inactive) |
| CARHKKSKFTAGNASASA [FS-3253] | -0.584 (inactive) | -0.415 (inactive) | -1.12 (inactive) |
| CASMPPLEGEAGNASASA [HC1354] | 0.264 (inactive) | -0.391 (inactive) | -0.745 (inactive) |
| CAGAAKAAAGAGNASASA [NG6] | -1.87 (inactive) | -1.89 (inactive) | -1.77 (inactive) |
| CAVVCCYMSYAGNASASA [HC117] | -0.228 (inactive) | 0.612 (inactive) | -0.215 (inactive) |
| CAMTGYTGDFAGNASASA [HC881] | 0.318 (inactive) | 1.08 | -0.18 (inactive) |
| CARPARFLDSAGNASASA [FS-2051] | 0.467 (inactive) | 1.13 | 1.17 |
| CARLRRGGDPAGNASASA [FS-2574] | -0.102 (inactive) | 1.44 | 0.372 (inactive) |
| CAVTKRSLSPAGNASASA [FS-2115] | 1.18 | 3.3 | 4.48 (active) |
| CARLRRGQCPAGNASASA [FS-1744] | -0.204 (inactive) | 1.25 | -0.396 (inactive) |
| CARLRRSLKPAGNASASA [FS-1745] | 6.9 (active) | 7.63 (active) | 9.8 (active) |
| CARDRSELSPAGNASASA [HC489] | -0.384 (inactive) | 0.819 (inactive) | -0.778 (inactive) |
| CARLARGEDEAGNASASA [FS-2983] | -0.38 (inactive) | -0.666 (inactive) | -0.468 (inactive) |
| CARPARFLRHAGNASASA [FS-1401] | 7.22 (active) | 9.82 (active) | 7.94 (active) |
| CAVTKRDVLDAGNASASA [FS-3144] | -0.767 (inactive) | -0.792 (inactive) | 0.507 (inactive) |
| CARLARNVKEAGNASASA [FS-2984] | 4.24 (active) | 6.29 (active) | 5.68 (active) |
| CAEEVALSTTAGNASASA [HC842] | 0.962 (inactive) | -0.0897 (inactive) | 1.67 |
| CAEGTTPCSGAGNASASA [HC1976] | -0.304 (inactive) | 0.383 (inactive) | -0.263 (inactive) |
| CASTECSAHLAGNASASA [HC2512] | -0.161 (inactive) | -0.192 (inactive) | 2.81 |
| CAEVVHSTWVAGNASASA [HC129] | -0.835 (inactive) | 0.0271 (inactive) | -0.684 (inactive) |
| CAHKFNSSGCAGNASASA [HC383] | 0.00727 (inactive) | -1.4 (inactive) | -0.526 (inactive) |
